We go through 58 sequences from the supplement of paper PMC11417369.

± gives the standard deviation of the averaged measurements. In all, about 25,000 sequences were measured (“ln(normalized median fluorescence intensity)”: median about 8.6, highest 2% from about 10 on). What follows is part of a selection rich in the highest values, with near analogues and random picks from the rest.

The test system of the assay is PfAP2-EXP AP2 domain (GST-tagged). Description: gcPBM binding intensity (ln(normalized median fluorescence intensity)); higher = stronger DNA binding. An outline of the steps: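 GST-fused DNA-binding domains of P. falciparum, expressed in E. coli, were applied at about 25 μg on average for 1 h to an Agilent 4 × 180k array of primer-extended double-stranded 36-bp intergenic genomic probes and negative controls. Binding intensity is the highest Masliner-normalised natural-log median intensity across replicate spots of either probe orientation, measured with Alexa488 anti-GST antibody and a 488 nm scan.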
As to “TGTAATCTGGAGAAAAGTACACAGTATCTGGTAGCT [XGTACX_site2039]”, the “gcPBM binding intensity (ln)” value amounted to 8.53 ± 0.34. Regarding “ATATACATATATATATGTACTTATTTATTTATTTAT [XGTACX_site2532]”, the “gcPBM binding intensity (ln)” value was 8.56 ± 0.26. In the case of “TTTATACTTTCAAAATGTACATATATATATATATAT [XGTACX_site6241]”, the “gcPBM binding intensity (ln)” value came to 10.2 ± 0.24.

Turning to “ATTTAAAAAAAAACGGAATTTTTTTTTTTTTTAAAG [XGTACX_negctrl_site91]”, the “gcPBM binding intensity (ln)” value worked out at 8.06 ± 0.51. As for “AATACTATTATTATTGCACACTTATTATCCCTCGGA [CACACA_site4262]”, the “gcPBM binding intensity (ln)” value came to 8.65 ± 0.28. To “ATATGTTTTTTTTTTTTTTTTTAATTTGTCATAAAT [CACACA_negctrl_site1208]” belongs 8.35 ± 0.49; to “TAAAAAATAAAAAAAGCACACACATATATATATATA [CACACA_site8567]”, 10.3 ± 0.25; to “TTATTTATTTATTGTTGTACACAAAATGATTCTTAA [XGTACX_site6480]”, 8.7 ± 0.2.

In the case of “AATAAACATAAATAAAAATTATAAAATATATATATG [CACACA_negctrl_site1709]”, the “gcPBM binding intensity (ln)” value amounted to 8.38 ± 0.32. Regarding “CATAAAAATGGATACACACACATAATATATTTATAT [CACACA_site7669]”, the “gcPBM binding intensity (ln)” value was found to be 8.61 ± 0.4. Consider “AACAATTATTGTAATGCATGCACTGAATATAGAAAG [TGCATGCA_site889]”, for which the “gcPBM binding intensity (ln)” value amounted to 10.3 ± 0.24.

For the sequence “AAAGTTGTTACGAACATACACACGAACATACTCACG [CACACA_site604]”, the “gcPBM binding intensity (ln)” value came to 8.7 ± 0.69. To “ATTCTATATTTAAATGCATGCACTTTCTATTTTTTT [TGCATGCA_site435]” belongs 10.6 ± 0.52; to “AAAAAAAAAATATGTACACACATATAAAATACATAA [CACACA_site6869]”, 8.56 ± 0.3.

“CATATATATATATATACACACATATATATTTTCTTT [CACACA_site1457]”: the “gcPBM binding intensity (ln)” value was found to be 8.69 ± 0.15. As for “ATTACATGCAATATATGTACGTAATATATATATATA [XGTACX_site2300]”, the “gcPBM binding intensity (ln)” value is 9.91 ± 0.38. For the sequence “ATATATATATATATTGTACACACATTTATGCATATA [CACACA_site9055]”, the “gcPBM binding intensity (ln)” value was 10 ± 0.2. To “ATTATATATATATATAAACACACATAAATATAAATA [CACACA_site8291]” belongs 8.56 ± 0.38; to “CATTCTACAATAAAAAGTACATATATATATTATATA [XGTACX_site921]”, 8.43 ± 0.34; to “ATTCGTCACATTTTTTGATATATATATATATATATA [CACACA_negctrl_site1785]”, 10.4 ± 0.4. For “TTATTTTTCAATGAAAAGGATTATATATATATATAT [CACACA_negctrl_site757]” the value was 10.2 ± 0.13; for “ATATTATATAATAATGCATGCACCTTATTTTCATTT [TGCATGCA_site405]”, 10.2 ± 0.44; for “GAAAAAAAAAAAAAAAAACACACGGTACATTCAAAG [CACACA_site303]”, 8.5 ± 0.58. For “TATTAATTATAAGATGCATGTGCAAAAATATGTTCC [TGCATGCA_site51]”, the “gcPBM binding intensity (ln)” value was determined as 9.01 ± 0.36. For “TACATACACGGACACACACACATATATATATATATA [CACACA_site5883]” the value was 10.2 ± 0.36; for ATTATATATAATATAGTGCATGTAAAAAATAAAACA, 9.23 ± 0.33. As to “TATAAAAATAAAAAAAGTACACATAAAAATATATAT [XGTACX_site5189]”, the “gcPBM binding intensity (ln)” value worked out at 8.77 ± 0.33. “TTTTTCTTAAAAAATTGTACACATATATATATATAT [XGTACX_site542]”: the “gcPBM binding intensity (ln)” value stood at 10.3 ± 0.22. For TCGAATATCTTATAGGTGCATCATAAATACATATGT the value was 8.69 ± 0.28; for TTTTTTAAATTTAAAGTGCATTATTATATATTTGTA, 8.65 ± 0.15; for “ATTTTTTTATAAAATTTTTATATAATTTATTATAAA [GTGCAC_negctrl_site96]”, 8.16 ± 0.52. To “TATAATATAAGGATCACACACAAACACCCATATATA [CACACA_site4468]” belongs 8.74 ± 0.52; to “CATATAAATAAACACACACACACATATATATATATA [CACACA_site5309]”, 10.2 ± 0.29; to “GTAATTTTATATGGTTGTACATATATATATATATAT [XGTACX_site6659]”, 10.2 ± 0.18. For “AAATAAAGAAATATATGTACATATATATATATATAT [XGTACX_site5131]”, the “gcPBM binding intensity (ln)” value came out at 10.4 ± 0.28. As for “ATATATATATATATATGTACACATATATGTGTTTGT [XGTACX_site62]”, the “gcPBM binding intensity (ln)” value came to 10.1 ± 0.26. Take “CAAAATAAAAAATTCACACACATATATATATATATA [CACACA_site2088]”: the “gcPBM binding intensity (ln)” value was found to be 10.2 ± 0.38. For “AAAAAGGTTATTGGTACACACATATGTATATATATA [CACACA_site552]” the value was 9.3 ± 0.057.

Consider “AAAATTATATTTTATAGAAATTTAAATAAATATATA [GTGCAC_negctrl_site199]”, for which the “gcPBM binding intensity (ln)” value came to 8.01 ± 0.38. For the sequence “TTTAATTTTCCCTTCACACATAATATATATCTGTAT [CACACA_site5370]”, the “gcPBM binding intensity (ln)” value stood at 8.7 ± 0.43. To “ATGTATATATATATATGTACATATTTTTTATATGTA [XGTACX_site441]” belongs 8.29 ± 0.25. For the sequence “TAGCTCGTTCGGAGCACACACATATAAATAAATATA [CACACA_site7002]”, the “gcPBM binding intensity (ln)” value amounted to 8.38 ± 0.52. “AAAATGAAATATGTTATATATATATATATATATATA [CACACA_negctrl_site1752]”: the “gcPBM binding intensity (ln)” value came to 9.9 ± 0.4. Take “ATAAAATAAAATAAAAGTACATAAATATATATATAT [XGTACX_site6110]”: the “gcPBM binding intensity (ln)” value stood at 9.83 ± 0.28.

In the case of “CAATATAAAATAAAATGTACTTGTAGTAAAGGGATA [XGTACX_site1452]”, the “gcPBM binding intensity (ln)” value amounted to 8.79 ± 0.35. As to “ACAAAAAAAAAGGAAACACACAAAAAAAAAAAATAA [CACACA_site3523]”, the “gcPBM binding intensity (ln)” value stood at 8.44 ± 0.59.

“ATATATATATAGTGCACACATATAAAATATATATAA [CACACA_site2745]”: the “gcPBM binding intensity (ln)” value was determined as 9.9 ± 0.071. As to “TCCCTAGTATACCTTAGTACATATATTATTTTGCAC [XGTACX_site2174]”, the “gcPBM binding intensity (ln)” value stood at 8.98 ± 0.11. In the case of “TATATAAATATAATATGTACATATAATATGTATATA [XGTACX_site8120]”, the “gcPBM binding intensity (ln)” value was found to be 8.36 ± 0.26. As for “TATATGTAAATGGACACACACATATATATATATATA [CACACA_site3659]”, the “gcPBM binding intensity (ln)” value was found to be 10.1 ± 0.36. To “TTTTTTTTTGGGGGTGCATGCAAGACATATATTTAA [TGCATGCA_site228]” belongs 10.43 ± 0.028; to “TATATATAGAAACACACACACACATATATATATATT [CACACA_site2539]”, 8.73 ± 0.67. As to “AAACATATATACATATGTACATATATACATATATGT [XGTACX_site5779]”, the “gcPBM binding intensity (ln)” value came out at 8.4 ± 0.26. Regarding “ATTTTTATAGAATGAACACACATATTATAGCATTTA [CACACA_site6842]”, the “gcPBM binding intensity (ln)” value is 8.45 ± 0.38. Regarding “TATATATAAACATAATGTACATATAATAAGTAATAT [XGTACX_site497]”, the “gcPBM binding intensity (ln)” value amounted to 8.89 ± 0.45. For the sequence “CGCATACACGGACACACACACACATATATATATATA [CACACA_site4520]”, the “gcPBM binding intensity (ln)” value amounted to 10.1 ± 0.34.

In the case of “GACACCTGCATGAAAGTGCAAAATAGAAAAGGAACA [GTGCAC_site9593]”, the “gcPBM binding intensity (ln)” value came out at 9.22 ± 0.38. Take “ATTCTAAATAAATGTACACACAAAAATAAATGTATA [CACACA_site1732]”: the “gcPBM binding intensity (ln)” value was determined as 8.61 ± 0.31.
